Assay outcomes from PubChem.
A1 inh: inhibitors of the anti-apoptotic protein A1, read as caspase activation | caspase activation, % (concentration not given with the values) | AID 2462 | actives 0.066% (n = 330,000) | MEF A1-2A-BIM cells, Caspase-Glo 3/7 luminescence, 3 h; percent of clofoctol response, vehicle zero;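 active = over half of replicate activation scores above 10%, or exactly half above 10 with the replicate mean above 10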
Neddyl block: cullin neddylation inhibition; inhibition, % at 25 µM; AID 651699; TR-FRET cullin neddylation, biochemical; actives 0.58% (n = 360,000); in the data active = inhibition above about 36%
Target sequence (P61081 whole entry, looked up): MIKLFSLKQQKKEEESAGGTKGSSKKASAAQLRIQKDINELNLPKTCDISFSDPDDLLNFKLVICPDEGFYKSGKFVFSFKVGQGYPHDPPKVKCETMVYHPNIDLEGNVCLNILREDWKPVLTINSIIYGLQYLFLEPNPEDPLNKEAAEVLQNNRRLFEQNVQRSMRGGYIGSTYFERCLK
Target sequence (Q13564 whole entry, looked up): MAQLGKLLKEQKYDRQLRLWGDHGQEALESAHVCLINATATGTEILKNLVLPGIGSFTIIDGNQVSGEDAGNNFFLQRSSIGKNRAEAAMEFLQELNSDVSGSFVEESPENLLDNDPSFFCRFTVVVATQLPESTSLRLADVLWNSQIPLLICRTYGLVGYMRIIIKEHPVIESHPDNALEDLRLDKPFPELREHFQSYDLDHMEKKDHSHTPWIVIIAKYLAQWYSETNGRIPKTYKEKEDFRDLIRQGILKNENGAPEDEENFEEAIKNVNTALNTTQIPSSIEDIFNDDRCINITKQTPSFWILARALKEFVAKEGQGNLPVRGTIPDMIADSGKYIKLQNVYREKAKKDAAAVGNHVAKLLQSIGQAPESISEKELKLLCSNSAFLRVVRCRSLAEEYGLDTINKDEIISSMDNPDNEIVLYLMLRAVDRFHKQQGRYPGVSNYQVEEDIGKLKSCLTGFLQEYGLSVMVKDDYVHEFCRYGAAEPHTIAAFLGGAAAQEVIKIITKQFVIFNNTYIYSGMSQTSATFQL
INS-1E GSIS act: GLuc luminescence reporter in INS-1E cells, primary screen for activators of glucose-dependent secretion of insulin. INS-1E GLuc reporter insulin secretion, 2-3 h. activation, % at 16.6 µM. actives 0.61% (n = 370,000). AID 743287;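 active = lowest replicate activation of at least 40%, so every replicate reaches that level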
Vif imaging: blocks HIV Vif function. HEK293T cells, Vif self-association by quenched fluorescence, imaging, 24 h. inhibition, % at 7.49 µM. actives 0.35% (n = 340,000); in the data active = inhibition above about 50%, passing the limit was not always enough
dFosB act: enhances mouse delta FosB homodimer DNA binding. AID 493131. purified delta FosB, TAMRA-CDK5 oligo fluorescence polarization; percent of positive-control signal above neutral wells. activation, % at 25 µM. actives 0.99% (n = 340,000);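 active = mean activation above about 17%, with every replicate also reaching it, limit read from the data, passing the limit was not always enough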
Numbers stand for hits; – = inactive; · = no result given; + = active, no number; ! = a repeat was not active. In the library only some 1.9% were active in any assay of this set; here they are far more common.

SMILES	A1 inh	Neddyl block	INS-1E GSIS act	Vif imaging	dFosB act
O=C(/C=C(\Nc1cc(Cl)c(F)c(Cl)c1)c1ccccc1)c1ccccc1	·	·	157	·	·
CCC(C)Sc1cccc(-c2nc3cnccn3c2NC2CCCCC2)c1 (stereo unspecified)	·	·	170	–	–
C[C@H]1C/C=C\C[C@H](c2ccc3c(c2)OCO3)NC(=O)[C@H](c2ccccc2)CC(=O)N1	·	·	–	·	·
C[C@H]1CN(C)C(=O)c2cccc(N(C)C)c2O[C@H]1CN(C)C	·	·	–	·	·
Cc1ccc(C(=O)Nc2sc3c(c2C(=O)O)CCC(C)C3)o1 (stereo unspecified)	–	53	–	–	–
COc1ccc(/C=C2/SC(=S)N(c3ccc(S(=O)(=O)Nc4nccs4)cc3)C2=O)cc1	–	80	–	–	–
COc1ccc(-c2cn3c(C)c(C(=O)Nc4ccncc4)sc3n2)cc1	–	–	–	–	–
N#Cc1nc(-c2ccco2)oc1NCCc1ccccc1	–	–	·	–	–
COc1cccc(N2CCc3c(C)nc4ccc(Cl)cc4c32)c1	–	·	·	–	–
O=C(NN=Cc1ccc2c(c1)OCO2)NN=Cc1ccc2c(c1)OCO2	·	–	–	–	–
C[C@@H]1CN([C@H](C)CO)S(=O)(=O)c2ccc(C#CC3(O)CCCC3)cc2O[C@H]1CN(C)C(=O)c1ccccc1	·	·	–	·	·
Nc1cc(N)cc(-c2nc3ccccc3[nH]2)c1	–	41	·	–	–
OC[C@@H]1[C@@H](c2ccc(-c3ccc(F)cc3)cc2)[C@@H]2CN(Cc3ccccn3)CCCCN12	·	·	–	·	·
COc1cc(NC(=O)CN2C(=O)C(=O)N(CC(C)C)C2=O)cc(OC)c1	·	–	43	–	–
c1ccc(Cn2nnc3c(NCc4ccc5c(c4)OCO5)nc(C4CC4)nc32)cc1	–	–	·	·	–
Cc1c(C)c2c(OCC(=O)O)cc3c(c2oc1=O)CCC(C)(C)O3	–	·	248	–	–
CCC(C)C(=O)Nn1c(C2CC2)nc2cc(OC)c(OC)cc2c1=O (stereo unspecified)	–	–	–	125	–
CC(C)(C)NC(=O)C(c1ccncc1)n1c(=O)c(-c2ccco2)nc2ccccc21 (stereo unspecified)	·	40	–	·	·
Nc1c(C(=O)Nc2nc3ccccc3s2)sc2nc(-c3cccs3)ccc12	–	–	·	154	–
C[C@H]1CN([C@@H](C)CO)C(=O)c2cc(NC(=O)Cc3ccccc3)ccc2O[C@H]1CN(C)S(=O)(=O)c1cccs1	·	·	–	·	·
COc1ccc(C(=O)c2cnc[nH]2)cc1	–	–	–	–	–
Cc1noc(C)c1NC(=O)Nc1ccc2c(c1)C(=O)N([C@@H](C)CO)C[C@@H](C)[C@@H](CN(C)S(=O)(=O)c1ccccc1)O2	·	·	–	·	·
Cc1ccc(-c2nc(NC(=O)c3nn(C)cc3[N+](=O)[O-])sc2C)cc1C	39	–	–	·	–
CCOc1ccc2[nH]c(=O)c(CN(CCO)C(=O)c3ccc(Br)cc3)cc2c1	–	–	·	–	–
CCCN(C)C[C@@H]1OCCCC[C@@H](C)Oc2ccc(NC(=O)NC(C)C)cc2C(=O)N([C@@H](C)CO)C[C@@H]1C	·	·	–	·	·
SMILES	A1 inh	Neddyl block	INS-1E GSIS act	Vif imaging	dFosB act
Cc1cccc2nc(CSc3nc4ccc([N+](=O)[O-])cc4[nH]3)c(Br)n12	–	–	–	54	–
COC(=O)C1=C(C)N(Cc2cccc(C(F)(F)F)c2)C(=NCc2ccc3c(c2)OCO3)NC1c1ccc(Cl)cc1 (stereo unspecified)	·	·	146	·	·
O=C(c1cc2c(=O)n3ccccc3nc2s1)N1CCN(Cc2ccccc2)CC1	–	·	–	–	–
COc1ccc(NC(=O)N(C)C[C@H]2Oc3ccc(NS(=O)(=O)c4ccc(OC)cc4)cc3CC(=O)N([C@H](C)CO)C[C@H]2C)cc1	·	·	–	·	·
Cc1ccc(-c2ccc(/C=C(\C#N)C(=O)Nc3cc(C)nn3-c3ccccc3)o2)cc1	33	·	·	·	·
CO[C@@H]1CN(C)C(=O)c2cc(NC(=O)Nc3ccc(Cl)cc3)ccc2OC[C@H](C)N(C)C[C@@H]1C	·	·	–	·	·
CCSC1=C(C#N)C(c2ccc3c(c2)OCO3)C2=C(CCCC2=O)N1 (stereo unspecified)	–	–	–	–	–
Cc1noc(C)c1S(=O)(=O)Nc1ccc2c(c1)C(=O)N([C@H](C)CO)C[C@H](C)[C@@H](CN(C)Cc1ccc(Oc3ccccc3)cc1)O2	·	·	–	·	·
CC(=O)N(C)C[C@@H]1Oc2cc(-c3ccc(C#N)cc3)ccc2S(=O)(=O)N([C@@H](C)CO)C[C@H]1C	·	·	–	·	·
NS(=O)(=O)c1ccc(NC(=O)c2ccc(CNS(=O)(=O)c3cc(C(F)(F)F)ccc3Cl)cc2)cc1	–	–	·	–	108
O=C(O)c1ccc(CN2C[C@@H](CO)O[C@@H](n3cnc4c(Nc5ccccc5)ncnc43)C2)cc1	·	–	–	–	·
COc1ccc(S(=O)(=O)N(C)C[C@@H]2Oc3c(NC(=O)c4cnccn4)cccc3C(=O)N([C@H](C)CO)C[C@@H]2C)cc1	·	·	–	·	·
CC(C)Cn1nc(NC(=O)c2ccco2)c2cc3ccccc3nc21	–	46	74	–	–
CC(C)(C)n1nnnc1C(c1cc2cc3c(cc2[nH]c1=O)OCCO3)N1CCSCC1 (stereo unspecified)	–	47.1	·	–	–
CN(C)CCNc1ccc2ncn3c4ccc(O)cc4c(=O)c1c23	·	–	·	–	64
COc1ccc2c(C)c(Cl)c(=O)oc2c1	–	·	·	53	–
O=C(C[C@@H]1CC[C@H]2[C@@H](COC[C@@H](O)CN2Cc2cc(F)ccc2F)O1)NCc1ccc(Cl)cc1	·	·	–	·	·
Cc1cc(NC(=O)COC(=O)c2oc3c(Cl)cccc3c2C)no1	–	–	65	–	–
O=C(N/N=C/c1cn(-c2ccccc2)nc1-c1cccs1)c1ccncc1	–	43.6	–	–	–
CC(C)NC(=O)N(C)C[C@H]1Oc2cc(C#CCN(C)C)ccc2S(=O)(=O)N([C@@H](C)CO)C[C@@H]1C	·	·	–	·	·
COc1ccc(NC(=O)Nc2ccc3c(c2)C(=O)N([C@@H](C)CO)C[C@H](C)[C@H](CN(C)C(=O)c2ccccc2)OCCCC[C@H](C)O3)cc1	·	·	–	·	·
CC1(C)Cc2c(c(N3CCOCC3)nc3sc4c(NCCN)ncnc4c23)CO1	·	–	52	–	–
CCOc1ccc(NC(=O)CN(C)C(=O)c2cc(-c3ccc(OC)cc3)nc3ccccc23)cc1OCC	–	55	–	–	–
C[C@@H]1CCCCO[C@@H](CN(C)S(C)(=O)=O)[C@H](C)CN([C@H](C)CO)C(=O)c2cc(NC(=O)Nc3ccc4c(c3)OCO4)ccc2O1	·	·	–	·	·
CCOC(=O)NC(=O)COC(=O)CNC(=O)c1ccc(OCC)c(OCC)c1	–	–	46	–	–
CNC[C@H]1Oc2ncccc2C(=O)N(C)C[C@H]1C	·	·	–	·	·
O=C(NC1CCCCC1)C(c1ccc(F)cc1)N(Cc1ccccc1)C(=O)CN1C(=O)c2ccccc2S1(=O)=O (stereo unspecified)	–	–	111	–	–
